Active and inactive are the calls of the source. Unless noted, no rule for the calls is given here.

Assay [1] is described as follows: resazurin metabolic signal in HepG2 cells – cell-based, resazurin fluorescence, 24 h, PK04 Diversity Set, profiling panel (AID 1172). The settings on record: HepG2 viability, higher = more signal. On the technique in general: Resazurin is reduced to fluorescent resorufin, in cell work by metabolically active cells.
Assay [2] is described as follows: budding yeast growth changes without added modifier – OD600, strain BY4716, 24 h, basal condition, primary screen (AID 1173). To be noted: S. cerevisiae BY4716 growth, OD600, 24 h; higher = more signal, called active from +8 up or from −8 down.
Assay [3] in a line: viability profiling in MM1S myeloma cells – cell-based, resazurin fluorescence, basal, 24 h, PK04 Diversity Set, profiling panel (AID 1174). The settings on record: higher = more signal, called active from +8 up or from −8 down.
The target in assay [4] is Dihydroorotate dehydrogenase (quinone), mitochondrial (Plasmodium falciparum (isolate 3D7)) (UniProt Q08210). The assay can be described thus: inhibition of P. falciparum DHODH – biochemical, C-terminal His tag, absorbance 600 nm, primary screen (AID 1175).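 Also: recombinant parasite enzyme with a five histidine tag at its C terminus.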 The settings on record: PfDHODH enzyme, DCIP absorbance 600 nm; higher = more signal, called active from +8 up or from −8 down.
Dihydroorotate dehydrogenase (quinone), mitochondrial (Plasmodium falciparum (isolate 3D7)), sequence (Q08210 whole entry, looked up): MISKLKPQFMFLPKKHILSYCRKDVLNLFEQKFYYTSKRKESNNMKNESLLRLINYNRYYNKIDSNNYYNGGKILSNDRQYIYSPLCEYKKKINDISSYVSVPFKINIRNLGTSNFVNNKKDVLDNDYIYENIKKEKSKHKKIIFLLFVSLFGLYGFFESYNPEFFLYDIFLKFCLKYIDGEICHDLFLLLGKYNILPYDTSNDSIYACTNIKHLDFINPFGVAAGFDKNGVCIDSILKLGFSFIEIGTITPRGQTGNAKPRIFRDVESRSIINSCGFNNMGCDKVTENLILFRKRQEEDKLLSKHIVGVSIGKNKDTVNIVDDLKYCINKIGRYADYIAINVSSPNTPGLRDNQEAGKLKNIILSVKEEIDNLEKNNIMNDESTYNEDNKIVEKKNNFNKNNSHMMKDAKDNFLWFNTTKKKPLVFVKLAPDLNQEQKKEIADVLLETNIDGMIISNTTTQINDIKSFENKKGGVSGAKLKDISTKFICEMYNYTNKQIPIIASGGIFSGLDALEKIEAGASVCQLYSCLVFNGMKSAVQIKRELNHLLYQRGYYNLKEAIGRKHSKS

Assay [5] is described as follows: inhibition of PAO1 biofilm formation – strain PAO1, LB-PBS medium, absorbance 600 nm, primary screen (AID 1176). To be noted: P. aeruginosa PAO1 growth/biofilm, A600, 12 h; higher = more signal.
A short description of assay [6]: growth modulation of vineyard yeast isolate – strain RM11-1a, OD600, basal, 24 h, primary screen (AID 1177).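 Also: cultures grown under basal conditions with no added stressor.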 The settings on record: S. cerevisiae RM11-1a growth, OD600, 24 h; higher = more signal, called active from +8 up or from −8 down.
A short description of assay [7]: growth of efflux-deficient E. coli DRC39 – strain DRC39, OD650, 24 h, E. coli filamentation inducers, primary screen (AID 1178).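 Also: growth measured as culture turbidity by optical density at 650 nm.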 To be noted: E. coli DRC39 acrAB, higher = more signal, called active from +8 up or from −8 down.
Assay [8] in a line: growth of efflux-deficient E. coli DRC39 – strain DRC39, OD650, 48 h, E. coli filamentation inducers, primary screen (AID 1179).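 Also: screen aims at cell division blockers that make cells filament.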 The settings on record: E. coli DRC39 delta-acrAB growth, higher = more signal, called active from +8 up or from −8 down.
Assay [9] in a line: viability profiling in RPMI8226 myeloma cells – cell-based, resazurin fluorescence, basal, 24 h, PK04 Diversity Set, profiling panel (AID 1180).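 Also: RPMI8826 multiple myeloma cell line at 5000 cells per well.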 To be noted: higher = more signal.
Assay [10] has as its target E3 ubiquitin-protein ligase XIAP (Homo sapiens) (UniProt P98170). The assay can be described thus: small molecules binding XIAP protein – biophysical, small-molecule microarray, fluorescence 635 nm, primary screen (AID 1181).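 Also: score merges 667 nm emission and signal to noise over triplicate slides.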 The settings on record: higher = more signal.
Assay [11] has as its system XIP peptide (Xip251-270) binding. The assay can be described thus: XIP fragment 251-270 binding compounds – biochemical, small-molecule microarray, fluorescence 635/667 nm, 0.1 µg/mL protein, primary screen (AID 1182). To be noted: fluorescent protein binding, 635 nm, higher = more signal, called active from +8 up or from −8 down.
The subject of another assay is XIP peptide (Xip251-270). The assay can be described thus: compounds binding XIP fragment 251-270 – biochemical, small-molecule microarray, fluorescence 635/667 nm, 0.5 µg/mL protein, primary screen (AID 1183). To be noted: fluorescence 635 nm, higher = more signal.
Assay [12] is described as follows: blood-stage malaria parasite viability loss – strain 3D7, DAPI fluorescence, 100 nL, primary screen (AID 1184).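 Also: parasites grown inside human red blood cells in medium with human serum.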 To be noted: P. falciparum 3D7 growth, 3 d, higher = more signal.
For assay [13], the target named is Homeobox protein Hox-A13 (Mus musculus) (UniProt Q62424). The assay can be described thus: disruptors of Hoxa13 oligonucleotide interaction – biochemical, fluorescence polarization, labeled oligonucleotide, primary screen (AID 1185). To be noted: Hoxa13:DNA binding, 15 min, higher = more signal, called active from +8 up or from −8 down. For orientation: Fluorescence polarisation rises when a labelled molecule tumbles more slowly, as on binding a larger partner.
Homeobox protein Hox-A13 (Mus musculus), sequence (Q62424 whole entry, looked up): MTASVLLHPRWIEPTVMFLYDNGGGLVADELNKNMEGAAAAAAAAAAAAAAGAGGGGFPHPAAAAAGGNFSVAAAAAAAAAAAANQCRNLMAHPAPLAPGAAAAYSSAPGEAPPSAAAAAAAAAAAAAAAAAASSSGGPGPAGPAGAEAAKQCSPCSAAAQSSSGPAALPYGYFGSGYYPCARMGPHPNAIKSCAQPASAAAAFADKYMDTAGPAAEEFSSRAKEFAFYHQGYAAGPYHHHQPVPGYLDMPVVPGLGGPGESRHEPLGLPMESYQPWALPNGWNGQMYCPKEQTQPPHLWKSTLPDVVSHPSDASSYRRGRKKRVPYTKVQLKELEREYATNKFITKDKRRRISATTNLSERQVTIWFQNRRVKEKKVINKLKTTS

The nature of assay [14]: blockers of DNA damage checkpoint Chk1 activation – imaging, HeLa, hydroxyurea, phospho-Chk1 antibody, percent positive cells, primary screen (AID 1186). The settings on record: hydroxyurea-induced phospho-Chk1 immunofluorescence imaging, higher = more signal.
A short description of assay [15]: blockers of DNA damage checkpoint Chk1 activation – imaging, HeLa, hydroxyurea, phospho-Chk1 nuclear intensity, primary screen (AID 1187). To be noted: hydroxyurea-induced phospho-Chk1 immunofluorescence imaging, higher = more signal.

E3 ubiquitin-protein ligase XIAP (Homo sapiens), sequence (P98170 whole entry, looked up, the tested form may be a part): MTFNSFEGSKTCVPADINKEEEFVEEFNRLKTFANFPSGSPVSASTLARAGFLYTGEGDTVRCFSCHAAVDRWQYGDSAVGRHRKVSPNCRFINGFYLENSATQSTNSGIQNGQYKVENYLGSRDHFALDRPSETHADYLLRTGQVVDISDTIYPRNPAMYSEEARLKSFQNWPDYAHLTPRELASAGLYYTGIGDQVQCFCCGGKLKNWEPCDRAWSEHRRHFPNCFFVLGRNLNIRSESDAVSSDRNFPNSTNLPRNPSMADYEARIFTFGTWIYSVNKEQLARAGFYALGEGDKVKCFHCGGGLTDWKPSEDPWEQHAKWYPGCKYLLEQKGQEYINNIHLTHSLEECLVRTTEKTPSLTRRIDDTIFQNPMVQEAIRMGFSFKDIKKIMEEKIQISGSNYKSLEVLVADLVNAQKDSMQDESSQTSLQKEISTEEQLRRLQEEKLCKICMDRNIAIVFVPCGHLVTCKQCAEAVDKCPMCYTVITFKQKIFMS

Regarding `COC(=O)[C@@H]1N=C(c2ccc(OCCCO)cc2)O[C@@H]1C`, the z-score was 0.38 in assay [1]; 0.0443 (inactive) in [2]; -0.341 (inactive) in [3]; -0.689 (inactive) in assay [5]; 0.895 (inactive) in [6]; 0.52 (inactive) in assay [7]. The z-score in assay [8] was 1.13 (inactive); in assay [9], 0.945; in assay [12], 0.985; in [13] it was -2.44 (inactive); in assay [14], -0.749 (inactive); in assay [15] it was -0.626 (inactive). For the same molecule, the composite z-score is -0.403 (inactive) in assay [4], 0.105 in assay [10], 0.0312 (inactive) in assay [11] and 0.232 in the assay with XIP peptide (Xip251-270).

`NCCCCCNC(=O)[C@@H]1C[C@@H]2C(=O)N[C@@H](CCCCN)C(=O)N2[C@@H]1c1ccc(O)cc1`: the z-score was 0.983 in assay [1]; 1.95 (inactive) in assay [2]; 0.116 (inactive) in assay [3]; 2.49 (inactive) in [5]; 2.39 (inactive) in [6]; -0.0253 (inactive) in assay [7]. The z-score in assay [8] is -0.14 (inactive); in assay [9], 0.249; in assay [12], -1.56; in [13], 1.23 (inactive); in [14] it was -0.484 (inactive); in assay [15], -0.497 (inactive). Moreover, the composite z-score in assay [4] was 0.0173 (inactive); in assay [10], 0.554; in assay [11], 0.439 (inactive); in the assay with XIP peptide (Xip251-270), 0.827.

For the molecule `C[N+](C)(C)CCCC[C@@H]1NC(=O)[C@@H]2C[C@H](C(=O)NCCCCCCN)[C@H](c3cccc(OCCO)c3)N2C1=O`, the z-score in assay [1] was -0.418; in [2] it was -0.22 (inactive); in [3], -0.0181 (inactive); in assay [5] it was -0.117 (inactive); in assay [6], -0.0966 (inactive); in assay [7], 0.342 (inactive). Further, the z-score was 0.743 (inactive) in assay [8]; -1.3 in assay [9]; -0.133 in assay [12]; -3.34 (inactive) in [13]; -0.529 (inactive) in assay [14]; -0.386 (inactive) in assay [15]. Moreover, the composite z-score was 0.441 (inactive) in assay [4], 0.215 in [10], 1.52 (inactive) in [11] and 0.771 in the assay on XIP peptide (Xip251-270).

In the case of `C=CCNC(=O)[C@H]1[C@@H]2C(=O)O[C@@H](c3ccccc3)[C@@H](c3ccccc3)N2[C@@H](c2ccccc2OCCO)[C@]12C(=O)N(C(=O)OCCOC)c1ccc(C#CC3(O)CCCCCC3)cc12`, the z-score in assay [1] is -0.536; in [2], -0.0911 (inactive); in assay [3], -3.39 (inactive); in [5] it was 2.42 (inactive); in assay [6] it was 0.0382 (inactive); in assay [7], 0.0979 (inactive). The z-score was 0.975 (inactive) in [8]; -4.17 in assay [9]; -2.15 in assay [12]; -0.807 (inactive) in assay [13]; -0.485 (inactive) in [14]; -0.428 (inactive) in assay [15]. The composite z-score in assay [4] is -1.12 (inactive); in assay [10], -0.259; in [11], 0.892 (inactive); with XIP peptide (Xip251-270), 0.712.

For `O=C(C1N=C(c2ccc(OCCCO)cc2)N(c2ccccc2)O1)N1CCCCC1` (centres undefined), the z-score is 0.377 in [1]; -0.769 (inactive) in [2]; 1.15 (inactive) in assay [3]; -1.35 (inactive) in assay [5]; -0.587 (inactive) in assay [6]; 0.457 (inactive) in assay [7]. Further, the z-score in assay [8] is 0.15 (inactive); in assay [9], 0.188; in assay [12], -0.603; in [13], -3.7 (inactive); in assay [14], -0.216 (inactive); in assay [15] it was 0.153 (inactive). Besides, the composite z-score was -0.152 (inactive) in assay [4], 0.0761 in [10], 2.64 (inactive) in assay [11] and 0.814 with XIP peptide (Xip251-270).

For `C=CCOC(=O)[C@@]1(Cc2ccccc2)C[C@H]2CO[C@H](c3ccc(OC)cc3)N2C1=O`, the z-score in [1] is -0.352; in [2], -2.69 (inactive); in assay [3], 0.437 (inactive); in assay [5], 0.125 (inactive); in [6], -1.1 (inactive); in assay [7], -0.0115 (inactive). In addition, the z-score in assay [8] was -0.187 (inactive); in assay [9], 0.0399; in [12], -0.829; in assay [13], -3.45 (inactive); in [14], -0.0248 (inactive); in assay [15] it was -0.386 (inactive). In addition, the composite z-score is -0.972 (inactive) in assay [4], -0.184 in assay [10], -0.373 (inactive) in [11] and -0.0614 in the assay on XIP peptide (Xip251-270).

Regarding `NCCCCCCNC(=O)[C@@H]1C[C@@H]2C(=O)N[C@@H](CCCCN)C(=O)N2[C@@H]1c1ccc(O)cc1`, the z-score is 0.0187 in [1]; 0.243 (inactive) in [2]; 0.681 (inactive) in assay [3]; 2.5 (inactive) in assay [5]; -0.476 (inactive) in assay [6]; -0.273 (inactive) in [7]. Further, the z-score in [8] was -1.11 (inactive); in assay [9], -0.354; in [12], -0.978; in [13], -1.72 (inactive); in [14], -0.546 (inactive); in [15], -0.123 (inactive). Also, the composite z-score in assay [4] was -29.1 (active); in [10], -0.28; in [11], 2.07 (inactive); in the assay on XIP peptide (Xip251-270), 0.739.

Turning to `Cc1ccc(F)cc1S(=O)(=O)N[C@@H]1CCN(Cc2ccc(Br)cc2)C1`, the z-score in assay [1] was -0.281; in assay [2], -11.9 (active); in [3], 0.611 (inactive); in assay [5], -0.73 (inactive); in [6], -0.184 (inactive); in [7] it was 1.13 (inactive). The z-score in assay [8] is -0.795 (inactive); in [9], 0.264; in [12], -0.999; in assay [13], -5.43 (inactive); in assay [14], 0.0663 (inactive); in [15], -0.335 (inactive). The composite z-score in assay [4] was -0.573 (inactive); in assay [10], -0.17; in assay [11] it was -0.238 (inactive); in the assay on XIP peptide (Xip251-270), -0.192.

As to `COCC(=C=CC[C@H](O)c1ccccc1OCCO)C[C@H](O)c1ccccn1`, the z-score was 0.839 in assay [1]; -0.329 (inactive) in assay [2]; 0.324 (inactive) in assay [3]; 0.354 (inactive) in [5]; -0.115 (inactive) in assay [6]; 0.696 (inactive) in [7]. Moreover, the z-score in assay [8] was 0.547 (inactive); in assay [9], -0.543; in assay [12], -0.259; in assay [13] it was -4.52 (inactive); in assay [14], -2.25 (inactive); in [15] it was -1.6 (inactive). Also, the composite z-score in assay [4] was -2.09 (inactive); in assay [10], -0.102; in [11], -0.488 (inactive); with XIP peptide (Xip251-270), 0.0608.

For the origin of these results see PubChem BioAssay.
